Screens: PubChem BioAssay, several laboratories
CRFBP-R2 block: antagonists of CRF-binding protein/CRF-R2 receptor complex; HEK293 CRF-R2/CRF-BP, CRF-induced calcium fluorescence; inhibition, % at 11.8 µM; actives 0.59% (n = 350,000);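 active = inhibition of the ligand-induced calcium signal above about 50% at the single tested concentration, limit read from the data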
NRP1-CendR mod: NRP-1/CendR interaction modulation; O14786; inhibition, % at 25 µM; AID 602438; FAM-RPARPAR peptide binding to NRP-1, fluorescence polarization; actives 0.85% (n = 360,000);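 active = inhibition or corrected inhibition above about 18%, plus a signal ratio from 0.5 to 1.5, limit read from the data, passing the limit was not always enough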
NadD block: NadD (S. aureus) enzyme inhibition; purified NadD enzyme, colorimetric absorbance read-out; inhibition, % at 20 µM; actives 0.78% (n = 360,000); in the data active = inhibition above about 26%
Myeloid diff 2: promotes myeloid progenitor differentiation | ER-HoxA9 myeloid progenitors, lysozyme-GFP differentiation, flow cytometry | calls only at 10 µM | actives 1% (n = 360,000) | AID 624256;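 active = normalized GFP-positive differentiation at or above the plate's own cutoff, the solvent-only control mean plus 3 SD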;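 also: cells exposed to compound for four days before flow analysis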
FAS-TE inh: blocks the thioesterase domain of human fatty acid synthase; P49327; actives 0.67% (n = 360,000); recombinant FAS-TE, OMFH fluorogenic substrate, fluorescence endpoint; inhibition, % at 15 µM;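 active = compounds whose normalised, plate-corrected inhibition of enzyme fluorescence in the single-dose primary screen is 50% or more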;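 also: 0% = DMSO with enzyme and 100% = substrate without enzyme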
Myeloid diff CP1: compounds promoting myeloid differentiation. shares compounds with Myeloid diff 2. actives 2% (n = 2,300). calls only. ER-HoxA9 myeloid progenitors, GFP/Mac1 double-positive flow. AID 651706;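 active = share of green or green-and-red cells above 9 and 9% in run 1 or 4 and 3% in run 2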
GFP autofluor: counter-screen for myeloid differentiation promoters: compound fluorescence; shares compounds with Myeloid diff 2; ER-HoxA9 myeloid progenitors, no estrogen, GFP autofluorescence flow cytometry; vehicle wells 0%, positive control 100%; fluorescence response, % (test concentration not listed); actives 7.4% (n = 2,300);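 active = over 5% cells positive for green fluorescent reporter, or over 2% positive for both it and APC stain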;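 also: range taken on the double positive population between DMSO and positive control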
Active calls of the source: *; i = inactive; x = no result given; + = active, no number. Hits are enriched below; roughly 3.6% of the tested compounds scored in any of these assays.

SMILES	CRFBP-R2 block	NRP1-CendR mod	NadD block	Myeloid diff 2	FAS-TE inh	Myeloid diff CP1	GFP autofluor
CCCCNC(=O)C[C@@H]1C[C@@]2(C(=O)OC)CCCCC=C2N(CCC2=CCCCC2)C1=O	x	-13	1	i	4	x	x
O=C(N/N=C/c1ccccc1O)NC12CC3CC(CC(C3)C1)C2	-4	4	3	i	-45	x	x
CCN1C(=O)[C@H]2[C@H]3CN=C(SCC4CC4)N3[C@@](Cc3ccccc3)(C(=O)OC)[C@H]2C1=O	4	-19	12	i	-2	i	0
O=[N+]([O-])c1ccc(/C=C/c2nc3ccc([N+](=O)[O-])cc3[nH]2)cc1	7	-1	15	+	50	i	0
C[C@H](CO)N1C[C@H](C)[C@@H](CN(C)C(=O)Nc2ccc(C(F)(F)F)cc2)Oc2ccc(NS(=O)(=O)c3ccc(F)cc3)cc2C1=O	0	3	3	i	9	x	x
CCCCCCCSc1nnc(-c2ccccc2N)c(=O)[nH]1	3	-11	9	i	-1	x	x
Nc1cccc(C#Cc2ccc3c(c2)C(=O)/C(=C/c2ccsc2)O3)c1	-11	-12	26	i	3	i	0
CCC(C(=O)Nc1sc(C(N)=O)c(C)c1C(=O)OC)c1ccccc1 (stereo not given)	-21	-15	-2	i	4	i	0
CC(=O)C1=C(C)N=c2s/c(=C/c3ccc4c(c3)OCO4)c(=O)n2C1c1ccc(N(C)C)cc1 (stereo not given)	1	-190	9	+	-21	i	22*
Nc1nnc(SCc2ccc(F)cc2)n1-c1ccccc1	16	-15	0	i	-8	x	x
COc1cc(CC(=O)OCC(=O)NC2CCCCC2C)cc(OC)c1OC (stereo not given)	12	6	-4	i	1	x	x
CC1CN(c2snnc2C=C2C(=O)OC(C)(C)OC2=O)CC(C)O1 (stereo not given)	13	-21	-8	i	-6	x	x
CCNC(=O)/C(C#N)=C/c1c(N(Cc2ccccc2)Cc2ccccc2)nc2ccccn2c1=O	-21	-5	1	+	26	i	0
COc1ccc(NC(=O)c2cc(Br)c(Br)s2)cn1	-9	-2	0	i	12	x	x
CC(C)NC(=O)C1(C)CCN1C(=O)C(c1ccccc1)c1ccccc1 (stereo not given)	x	-4	3	i	-5	x	x
Nc1nc2ccc(Cl)cc2cc1C(=O)NCCCN1CCOCC1	x	9	x	i	x	x	x
O=C1C=CN2CCCCC2CC1 (stereo not given)	4	-2	0	+	-12	i	5
Cc1cccc(-c2ccc3ncnc(NCc4cccnc4)c3c2)c1	3	14	4	i	-7	x	x
C[n+]1c(/C=C/c2ccc3c(c2)OCO3)ccc2ccccc21	8	-1	17	i	-11	+	0
CCc1cc(C(=O)c2ccccc2OC)c(N)s1	-5	1	3	i	-5	i	0
O=C(Nc1ccc2c(c1)OCO2)C1CCN(S(=O)(=O)c2ccc3c(c2)OCCO3)CC1	12	-1	0	i	-1	i	0
O=C(Nc1ccc(Cl)cc1)OCc1cn(-c2ccc(Cl)cc2)nn1	5	-6	0	i	4	x	x
CC/C(C)=N/Nc1ccc(S(=O)(=O)N2CCCC2)cc1[N+](=O)[O-]	6	14	1	+	19	i	0
Nn1cnnc1SCC(=O)N1CCc2ccccc2C1	11	-4	-1	i	-8	x	x
CCOC(=O)c1c(NC(=O)C(C)Sc2cccc[n+]2[O-])sc2c1CCN(Cc1ccccc1)C2 (stereo not given)	7	-116	15	+	-42	i	0
c1ccc(COc2ccc(OCCn3cncn3)cc2)cc1	6	-12	2	i	0	i	0
COc1ccc(-c2nc(SCC(=O)N(CC(C)C)c3c(N)n(Cc4ccccc4)c(=O)[nH]c3=O)n[nH]2)cc1	3	-28	4	i	-5	x	x
Cc1ccc(N2CC(C(=O)OCC(=O)Nc3c(C)cccc3C)CC2=O)cc1 (stereo not given)	3	0	-2	i	-6	x	x
